Screening data deposited in PubChem BioAssay by several laboratories.
This is a sample that favours compounds with a hit; in the whole collection about 22% have one here.
CYP2C19 inh – blockers of cytochrome P450 2C19 activity – biochemical, luminescence, ADME assay, primary screen; P33261; CYP2C19 Supersomes, luciferin-H EGE luminescence, 30 min; inhibition, % at 5 µM; actives 21% (n = 96,000); AID 778, 2007;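 active means CYP2C19 inhibition above a set limit at 5 µM in the primary screen, cut at about 50% in these data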;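 further: plate controls were negative control wells for no effect and 2.5 mM tranylcypromine positive control for full effect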
Target sequence (P33261 whole entry, looked up): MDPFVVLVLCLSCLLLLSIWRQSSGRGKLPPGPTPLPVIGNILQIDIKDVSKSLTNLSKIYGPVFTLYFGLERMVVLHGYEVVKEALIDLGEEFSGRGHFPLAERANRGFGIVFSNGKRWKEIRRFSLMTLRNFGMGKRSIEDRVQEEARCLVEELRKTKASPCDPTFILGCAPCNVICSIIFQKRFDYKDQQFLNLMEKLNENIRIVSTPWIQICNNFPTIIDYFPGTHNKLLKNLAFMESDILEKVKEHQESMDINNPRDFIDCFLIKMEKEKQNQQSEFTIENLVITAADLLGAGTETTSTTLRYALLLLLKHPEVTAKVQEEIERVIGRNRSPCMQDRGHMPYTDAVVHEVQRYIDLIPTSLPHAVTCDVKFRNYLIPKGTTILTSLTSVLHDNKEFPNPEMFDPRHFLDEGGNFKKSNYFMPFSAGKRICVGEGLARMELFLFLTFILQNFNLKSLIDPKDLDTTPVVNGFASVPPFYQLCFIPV
CYP2C9 inhib – blockers of cytochrome P450 2C9 activity – biochemical, luminescence, ADME assay, primary screen. P11712. CYP2C9 Supersomes, luciferin-H conversion. inhibition, % at 5 µM. actives 20% (n = 96,000). AID 777, 2007;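 active means blocking of liver enzyme CYP2C9 beyond about 50% at 5 µM, limit read from the data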
E-sel TNF inh – E-selectin induction blockers in HUVEC – imaging, immunofluorescence, high content, primary screen | HUVEC TNFa-induced E-selectin immunofluorescence | inhibition, % at 2 µM | actives 0.71% (n = 120,000);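 active means inhibition above the batch mean plus 3 SD, and confirmed as a hit on visual image review, cut at about 43% in these data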;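 further: 0% = TNF-stimulated DMSO wells and 100% = unstimulated control wells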
CYP2C9 act – human CYP2C9 activators, primary screen, biochemical, luminescence; activation factor at 5 µM; Cytochrome P450 2C9 (Homo sapiens), P11712; recombinant CYP2C9, luciferin-H conversion; hits give high values; factor 1 = untreated enzyme, 0 = blocked; actives 1.4% (n = 96,000);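 active means activation factor of 2 or more for CYP2C9 at a 5 µM dose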;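 further: 0 = sulfaphenazole-blocked wells and 1 = vehicle-only wells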
cytoskel mod – modifiers of F-actin cytoskeleton organization, primary screen, imaging, HUVEC, phalloidin staining, high-content imaging | HUVEC TNFa F-actin phalloidin imaging | inhibition, % at 2 µM | actives 0.18% (n = 91,000) | AID 836, 2007;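 active means inhibition above the batch mean plus 3 SD and confirmed as a hit by visual image inspection, cut at about 30% in these data, passing the limit was not always enough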
CYP2C19 activ – human CYP2C19 activators, primary screen, biochemical, luminescence; 96,000 tested, under 10 active; recombinant CYP2C19, luciferin-H EGE luminescence; hits give high values; 0 = fully inhibited enzyme, 1 = untreated enzyme; activation factor at 5 µM; AID 1025, 2008;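 active means activation factor of at least 2 at 5 µM in the primary screen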;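 further: 0 = wells with 2.5 mM tranylcypromine and 1 = vehicle-only wells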
* = called active by the depositor; / = no result given.

SMILES	CYP2C19 inh	CYP2C9 inhib	E-sel TNF inh	CYP2C9 act	cytoskel mod	CYP2C19 activ
O=C(CCSc1nc(-c2ccco2)cc(C(F)(F)F)n1)NCCc1ccccc1	38.9	50.6*	-23.2	0.5	-5.8	0.6
Cc1ccc(C(=O)CSc2cc(C)nc(SCC(=O)c3ccccc3)n2)cc1	32.8	73.2*	-10.9	0.3	-11.7	0.7
CC(C)[C@H](NC(=O)c1ccco1)C(=O)OCC(=O)N1CCc2ccccc21	41.0	86.8*	17.7	0.1	15.5	0.6
O=C1CC(c2ccc(F)cc2)CC(O)=C1C=NCCN1CCN(C(=O)Nc2ccccc2)CC1 (stereo not given)	76.6*	54.3*	/	0.5	-9.9	0.2
Cn1c(-c2ccccc2)cnc1SCc1nc2ccccc2c(=O)[nH]1	99.6*	20.8	-0.6	0.8	1.2	0
CCc1cccc(NC(=O)Cn2cccc2)c1	29.8	-97.5	19.3	2*	0.4	0.7
CCCCN(CC)S(=O)(=O)c1ccc(C(=O)Nc2nnc(COC)o2)cc1	-4.9	64.2*	/	0.4	3.4	1
O=S(=O)(NCCc1ccccc1F)c1cccc(S(=O)(=O)N2CCOCC2)c1	88.4*	61.6*	12.8	0.4	40.9	0.1
COc1ccc2[nH]c3c(N4CCN(Cc5ccc6c(c5)OCO6)CC4)ncnc3c2c1	57.9*	82.2*	/	0.2	46.7	0.4
Cc1c(F)cccc1NC(=O)CSCC(=O)Nc1ccccc1	56.0*	55.9*	/	0.4	0.1	0.4
O=C(CCN1CCN(C/C=C/c2ccccc2)CC1)Nc1ccccc1F	/	/	-32.5	/	/	/
N#CC1=C(N)Oc2n[nH]c(-c3ccc(F)cc3)c2C1c1cccc(OC(=O)N2CCOCC2)c1 (stereo not given)	21.8	44.9	5.4	0.6	8.5	0.8
Cc1ccc(C(=O)Nc2nc3ccc(S(C)(=O)=O)cc3s2)s1	-9.2	0.7	2.5	1	-11.3	1.1
CCN(CC)C(=O)CC(c1ccc(F)cc1)c1ccc(OC)cc1 (stereo not given)	/	/	0.5	/	/	/
CNc1nnc(CSc2nc3ccccc3s2)s1	/	/	-1.8	/	-5.9	/
Cc1cccc(NS(=O)(=O)c2c(C)noc2C)c1	/	/	-9.9	/	/	/
c1ccc(-c2ccc(-c3ccccn3)nn2)nc1	55.6*	17.8	-7.5	0.8	/	0.4
Cc1nc(CN2CCOCC2)cc(=O)[nH]1	6.8	-7.7	-2.9	1.1	46.7	0.9
CCOC(=O)c1ccc(NC(=O)CC2C(=O)N(c3ccccc3)C(=O)N2CCCOC)cc1 (stereo not given)	91.6*	78.7*	6.2	0.2	-10.8	0.1
NC(=O)CCNC(=O)c1ccc(Cl)cc1	1.0	-3.5	-7.0	1	1.6	1
CCOc1ccc(Nc2cc(=O)n(C)c(=O)n2C)cc1	5.0	11.9	/	0.9	30.1	0.9
CCc1nnc(NC(=O)CC(=O)Nc2ccccc2C(=O)O)s1	6.5	-1.0	-16.5	1	/	0.9
COC(=O)c1[nH]c2cc(OC)ccc2c1NC(=O)CCN1CCN(Cc2ccc3c(c2)OCO3)CC1	11.7	16.6	/	0.8	-47.0	0.9
O=C(Nc1ccc2c(c1)oc1ccccc12)N1CCOCC1	35.7	12.2	2.5	0.9	-9.1	0.6
CCC(C)C(NC(=O)c1ccccc1NC(=O)c1ccc(OC)cc1)C(=O)NCc1ccco1 (stereo not given)	76.1*	89.0*	/	0.1	10.4	0.2
SMILES	CYP2C19 inh	CYP2C9 inhib	E-sel TNF inh	CYP2C9 act	cytoskel mod	CYP2C19 activ
Cc1ccc(S(=O)(=O)N2c3ccccc3NC(=O)C2CC(=O)Nc2ccccc2)cc1 (stereo not given)	56.9*	88.6*	25.7	0.1	4.6	0.4
Cc1cccc2c(=O)c(C(=O)N3CCCCCC3)c[nH]c12	-3.2	-8.3	/	1.1	23.8	1
O=C(NCCC1=CCCCC1)c1cnsn1	64.7*	38.3	-2.1	0.6	19.7	0.4
COc1ccc(Cc2nnc(NC(=O)c3cccs3)s2)cc1	9.3	68.7*	/	0.3	/	0.9
Cc1ccc(/C=N/NC(=O)CC(=O)NCc2cccnc2)cc1	/	/	-6.8	/	/	/
Cc1nnc(SCC(=O)N(C)c2ccccc2)n1Cc1ccccc1	/	/	88.9*	/	/	/
CCCCCCCCOC(=O)c1ccc(N)cc1	/	/	-3.1	/	-12.7	/
O=C(c1ccco1)N1CCN(c2ncnc3c2oc2ccccc23)CC1	61.5*	30.5	-3.9	0.7	/	0.4
Cc1sc2nc(C3CC3)nc(SCC(=O)N3CCc4ccccc4C3)c2c1C	64.6*	84.9*	/	0.2	/	0.4
COc1ccc(OC)c(Nc2nc(-c3sc(C)nc3C)cs2)c1	85.3*	80.2*	15.2	0.2	10.1	0.1
Cc1c2c(n3c(nc4ccccc43)c1C#N)N(CCN1CCOCC1)CC2	/	/	-26.1	/	/	/
O=C(c1nsc(Cl)c1Cl)N1CCCCC1	12.3	-3.5	/	1	-6.4	0.9
Cc1ccc(Cl)cc1N1CCN(S(=O)(=O)c2ccc3c(c2)oc(=O)n3C)CC1	12.4	96.9*	1.4	0	1.4	0.9
COc1ccccc1N(CC(=O)NC1CCCCC1)C(=O)CCC(=O)Nc1ccccn1	64.1*	60.3*	-10.4	0.4	-22.1	0.4
CCCOC(=O)c1ccc(Oc2c(-c3ccc(OCC)cc3O)n[nH]c2C)cc1	84.1*	98.4*	/	0	-10.9	0.2
CN(C)C(=O)COc1ccc2ccc(=O)oc2c1	-4.0	-16.2	4.6	1.2	-10.0	1
COc1ccc(CNC(C)C2COc3ccccc3O2)c(OC)c1 (stereo not given)	87.0*	12.8	7.2	0.9	5.7	0.1
CCOC(=O)N1CCN(C(=O)c2ccc3nc(SCc4ccc(F)cc4)n(C)c3c2)CC1	48.6	65.4*	-6.0	0.3	-3.7	0.5
O=C(NC12CC3CC(CC(C3)C1)C2)N1CCN(c2ccccn2)CC1	38.5	14.9	-2.5	0.9	-16.0	0.6
COc1cc(CNCCc2ccc(S(N)(=O)=O)cc2)ccc1OCC(=O)NC1CCCCC1	12.7	8.1	-3.8	0.9	6.1	0.9
Cc1occc1-c1nnc(SCC(=O)N2CCN(c3ccccc3F)CC2)n1C	/	/	-13.1	/	/	/
COc1ccccc1N1CCN(C(=O)c2ccccc2Oc2ccccc2)CC1	74.5*	75.0*	/	0.3	-24.7	0.3
Cc1noc(C)c1CSc1nc2ccccc2s1	94.4*	39.2	-12.7	0.6	/	0.1
N#Cc1ccc(/C=N/NC(=O)c2cc(-c3cccs3)nc3ccccc23)cc1	/	/	-2.6	/	/	/
